The record followed here is PubChem BioAssay (EPA / NIEHS).

Inconclusive results are not listed. Active and inactive are the calls of the source. Rule for the calls, unless noted: active = hit-call score of the fitted dose curve at least 0.9, where 1 is the maximum; inactive = score below 0.9.

A short description of assay [1]: BSK_BT_PBMCCytotoxicity: PBMC Cytotoxicity Assessment in the BioMAP Diversity Plus: BT Assay (AID 2284225).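 Note: PBMC viability measured by Alamar Blue dye reduction fluorescence.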 Particulars: primary human B cells with PBMC. Summed up: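 PBMC (75,000/well) pretreated with compound 1 h, then activated with SEB and TSST-1 (20 ng/mL each final), incubated 90 h; Alamar Blue added 6 h, fluorescence read at 546/580 nm. Fitted relative to DMSO.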

Read-out in assay [2]: Secreted IgG (sIgG), gene 3500
The assay can be described thus: BSK_BT_sIgG: BioMAP Diversity Plus: BT Assay for Secreted IgG (sIgG) Biomarker Activity (AID 2284226). The settings on record: primary human B cells with PBMC. In outline: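 Human B cell plus PBMC co-culture; secreted IgG measured by ELISA 24 h after chemical dosing. Response fitted in positive direction relative to DMSO baseline.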

The nature of assay [3]: BSK_BT_Bcell_Proliferation: Viability Assessment in the BioMAP Diversity Plus: BT Assay for B cell Proliferation (AID 2284227). The settings on record: primary human B cells with PBMC. Summed up: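 SRB-based protein staining (0.1% SRB after 10% TCA fixation, 560 nm) quantifies proliferation in human B cells co-cultured with PBMC, 72 h post-dosing, with signal gain scored relative to DMSO negative control.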

Read-out in assay [4]: Interleukin 6 (IL6), IL6 (gene 3569)
The assay is described as follows: BSK_BT_xIL6: BioMAP Diversity Plus: BT Assay for Interleukin 6 (IL6) Biomarker Activity (AID 2284228). Particulars: primary human B cells with PBMC. In outline:
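Chemical added to human B cell/PBMC co-culture → 24 h → supernatant IL-6 by Luminex xMAP → fit vs DMSO baseline, upward direction.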

Read-out in assay [5]: Tumor necrosis factor (Homo sapiens) (UniProt P01375)
The assay is described as follows: BSK_BT_xTNFa: BioMAP Diversity Plus: BT Assay for Tumor necrosis factor alpha (TNF-alpha) Biomarker Activity (AID 2284230). The settings on record: primary human B cells with PBMC. In outline: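 Compounds were added to a B cell plus PBMC co-culture, and after 24 h secreted TNF-alpha was quantified with Luminex xMAP technology, with responses fitted upward from the DMSO control.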

Read-out in assay [6]: Vascular cell adhesion molecule 1 (VCAM1), VCAM1 (gene 7412)
The assay can be described thus: BSK_MyoF_VCAM1: BioMAP Diversity Plus: MyoF Assay for Vascular cell adhesion molecule 1 (VCAM1) Biomarker Activity (AID 2284231). Particulars: primary human lung fibroblasts. Summed up:
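Steps: fibroblasts from human lung exposed to compound; biomarker quantified by ELISA at 24 h; values analysed for upward change over the DMSO baseline.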

Read-out in assay [7]: Collagen I, COL1A1 (gene 1277)
The assay is described as follows: BSK_MyoF_CollagenI: BioMAP Diversity Plus: MyoF Assay for Collagen I Biomarker Activity (AID 2284238). Particulars: primary human lung fibroblasts. Summed up:
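Multiplexed primary human lung fibroblast system; Collagen I measured by ELISA at 24 h post-dose. Increases are referenced to DMSO.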

Assay [8] is described as follows: TAMU_PeakParms_SingleDonor1434_Chronotropy: Texas A&M University (TAMU) 1.5-hr Human Induced Pluripotent Stem Cell (iPSC)-derived Cardiomyocytes Calcium (Ca+2) Flux Assay for Cardiotoxicity: Chronotropy (changes in peak frequency) (AID 2284217). Particulars: actives raise or lower the signal. In outline: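 Beat frequency of single-donor iPSC cardiomyocytes was recorded through a calcium-sensitive dye 1.5 hours after exposure to four concentrations up to 100 uM. An EC05 point of departure was derived.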

The nature of assay [9]: TAMU_HCS_1.5hr_SingleDonor1434_Cytotoxicity: Cytotoxicity Assessment using High-content Screening (HCS) Fluorescent Imaging for the Texas A&M University (TAMU) 1.5-hr Human Induced Pluripotent Stem Cell (iPSC)-derived Cardiotoxicity Assay (AID 2284234; active = hit-call score of the fitted dose curve at least 0.9, where 1 is the maximum). In outline: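 Human iPSC-derived cardiomyocytes dosed at 0.2, 1, 10, 100 uM final (0.5% DMSO) for 90 min at 37 C. Hoechst 33342-stained nuclei counted by 10x high-content imaging; POD is EC10, a 10% drop in total cell count versus DMSO.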

Chain of Tumor necrosis factor (Homo sapiens) (P01375 whole entry, looked up): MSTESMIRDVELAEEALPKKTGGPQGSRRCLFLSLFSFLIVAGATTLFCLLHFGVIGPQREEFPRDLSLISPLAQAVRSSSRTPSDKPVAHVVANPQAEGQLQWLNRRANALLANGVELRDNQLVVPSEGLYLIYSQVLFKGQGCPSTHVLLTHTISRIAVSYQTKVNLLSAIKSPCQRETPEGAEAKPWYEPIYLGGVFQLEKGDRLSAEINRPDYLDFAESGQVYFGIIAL

As for `CNC[C@H](O)c1cccc(O)c1`, the result in assay [1], in assay [2], in assay [3], in [4], in assay [5] and in [6] was inactive. Besides, the outcome in assay [7] was inactive.
With `Cc1ccc2n[nH]nc2c1`, the result in assay [1], in [2], in assay [3], in [4], in assay [5] and in [6] was inactive. Besides, the outcome in assay [7] was inactive.
For the molecule `c1ccc2c(c1)c1cccc3ccc4cccc2c4c31`, the results for the AC50 in [8], in assay [2] and in [4] were 9.92 µM (active), 20 µM (active) and 2.63 µM (active), respectively. Further, the result in [1], in [3], in assay [5], in assay [6], in [9] and in assay [7] was inactive.
Regarding `Nc1cc([N+](=O)[O-])ccc1Cl`, the result in assay [1], in assay [2], in assay [3], in assay [4], in [5] and in [6] was inactive. In assay [7], the outcome was inactive.
For `COC(=O)c1ccc(C)cc1`, the outcome in [1], in [2], in assay [3], in [4], in [5] and in assay [6] was inactive. Besides, in assay [7], the outcome was inactive.
`CCCCC(CC)COC(=O)/C=C\C(=O)OCC(CC)CCCC` (stereo unspecified): the AC50 (usually the concentration at which the activity in the assay is half-maximal) was 36.1 µM (active) in assay [1], 7.47 µM (active) in [2], 20 µM (active) in [3] and 11.2 µM (active) in assay [4]. For the same molecule, the result in [5], in assay [6] and in assay [7] was inactive.
For `Cc1ccc(O)c(C(C)(C)C)c1`, the outcome in assay [1], in assay [2], in [3], in assay [4] and in assay [5] was inactive. The figures for the AC50 in assay [6] and in assay [7] were 34.4 µM (active) and 35.4 µM (active), respectively.
Turning to `C#C[C@]1(O)CC[C@H]2[C@@H]3CCC4=Cc5oncc5C[C@]4(C)[C@H]3CC[C@@]21C`, the result in assay [1], in assay [4] and in assay [7] was inactive. For the same molecule, the AC50 was 14.3 µM (active) in assay [2], 33.1 µM (active) in assay [3], 33.7 µM (active) in assay [5] and 20 µM (active) in [6].
For the molecule `CN(CCOc1ccc(CC2SC(=O)NC2=O)cc1)c1ccccn1` (stereo unspecified), the outcome in assay [1], in [2], in assay [3], in assay [4] and in assay [5] was inactive. Also, the AC50 is 3.97 µM (active) in assay [6] and 0.016 µM (active) in assay [7].
`CC1CCC(C(C)CS)CC1S` (stereo unspecified): the result in assay [1], in [2], in assay [3], in assay [4] and in assay [5] was inactive. In addition, the half-maximal activity concentration (AC50) was 8.17 µM (active) in [6] and 5.96 µM (active) in assay [7].
For `CCCCCCCCC=O`, the result in [1], in assay [2], in [3], in assay [4], in assay [5] and in [6] was inactive. Further, in [7], the result was inactive.
Consider `O=[N+]([O-])c1cc(C(F)(F)F)ccc1Cl`, for which the result in [1], in assay [2], in assay [3], in assay [4], in assay [5] and in assay [6] was inactive. In assay [7], the result was inactive.
On to `CCCCC/C=C/C=C/C=O`, for which the AC50 in assay [1] is 20 µM (active); in assay [2] it was 29 µM (active); in assay [3], 20.1 µM (active); in assay [4], 27.4 µM (active); in [5] it was 35.7 µM (active); in [6] it was 34.9 µM (active). Also, the AC50 in assay [7] is 32.4 µM (active).
For `O=C(O)C[C@H](O)C[C@H](O)/C=C/c1c(C2CC2)nc2ccccc2c1-c1ccc(F)cc1`, the outcome in assay [1], in assay [4], in [6] and in assay [7] was inactive. Moreover, the values for the AC50 in assay [2] and in [5] were 0.122 µM (active) and 3 µM (active), respectively.
With `c1ccc2sc(SN(C3CCCCC3)C3CCCCC3)nc2c1`, the outcome in [1], in [2], in assay [3], in assay [4], in assay [5] and in [6] was inactive. Also, the outcome in assay [7] was inactive.
As for `O=C(O)c1cn(C2CC2)c2cc(N3CCNCC3)c(F)cc2c1=O`, the outcome in assay [1], in assay [2], in [3], in assay [4], in [5] and in assay [6] was inactive. Also, the result in assay [7] was inactive.
For the molecule `CCCCCCCCCCCCCCCCCC(=O)OCC(CC)CCCC` (stereo unspecified), the outcome in assay [1], in [2], in [3], in assay [4], in [5] and in [6] was inactive. Also, in assay [7], the result was inactive.
Turning to `CCCCCCCCCC=O`, the result in [1], in [3], in assay [4], in [5], in [6] and in [7] was inactive. Further, the AC50 in assay [2] is 20 µM (active).
In the case of `CC(=O)/C=C/C1=C(C)CCCC1(C)C`, the outcome in [1], in [2], in assay [3], in [4], in assay [5] and in [6] was inactive. Moreover, in assay [7], the outcome was inactive.
As for `CC(C)Oc1ccccc1O`, the outcome in [1], in [2], in assay [3], in assay [4], in [5] and in [6] was inactive. In addition, the result in assay [7] was inactive.
